Measurements as given in PubChem BioAssay (NCATS).
Values joined by “and” are separate entries in the source; they are usually repeats but may differ in a detail not shown here. Identical values can stand only once. A number with no mark means an inactive call. Results filed as inconclusive are left out. A call without a number means that no potency is given here. Active and inactive are the calls of the source. Unless noted, calls come from the whole dose curve; as a rule, active = well fitted curve in the direction sought with a large enough effect; inconclusive = small, poorly fitted or top-dose-only effect, or another doubt; inactive = no such curve, though single readings can be large; an effect the other way counts as inactive or inconclusive.

What was measured:
[1] = Cell Viability - BJ (AID 421; calls by dose curve;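 note: potency is the fitted concentration of half-maximal effect; cells exposed to compound for 40 hours at 37 °C before readout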); conditions: BJ fibroblast viability, qHTS
In short: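 Luminescent ATP signal (CellTiter-Glo, 20 min at room temperature) served as the read-out of viable BJ cells after 40 hours of compound treatment. Responses were scaled between DMSO and 100 uM tamoxifen, and AC50 values were obtained by Hill modeling.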

[2] = molecular target: Mitogen-activated protein kinase 10 (Mus musculus) (UniProt Q61831); test: JNK3 AlphaScreen Assay (AID 530; active = well fitted curve in either direction with a large enough effect, not every such curve was filed as active;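 note: kinase came from lysate of stimulated human HepG2 cells; signal reports phosphorylation of biotinylated GST-cJun 1-79 at Ser73 with 10 µM ATP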)
In short: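 Kinase buffer: 20 mM Tris-HCl pH 7.6, 10 mM MgCl2, 1 mM DTT, 0.1 mM Na3VO4, 0.01% Tween-20; ATP 10 uM. Substrate biotin-GST-cJun(1-79), enzyme from activated HepG2 lysates. Detection by Ser73 phospho-antibody AlphaScreen.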

[3] = Cell Viability - Mesenchymal (AID 546);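 note: cells exposed to compound for 40 hours before reading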
In short: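 CellTiter-Glo luminescence (intracellular ATP, 20 min room temperature) after 40 hr compound exposure at 37 °C of 1000 glomerulus-derived human kidney mesenchymal cells/well; AC50 values obtained by fitting qHTS concentration-response data to the Hill equation.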

[4] = Cellular Toxicity (caspase-3) HepG2 (AID 654);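 note: cells exposed to compound for 16 hours before reading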
In short: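 Luminescent Caspase-Glo 3/7 readout after 16 hr compound exposure of human hepatocellular carcinoma HepG2 cells at 37 °C; qHTS concentration-response, normalized DMSO = 0%, 100 uM tamoxifen = 100%; AC50 by standard Hill equation.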

[5] = Cellular Toxicity (caspase-3) HUV-EC-C (AID 656)
In short: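 HUV-EC-C cells (1000/well) in complete medium, compound-treated 16 h at 37 °C; caspase-3/7 activity read by Caspase-Glo 3/7 luminescence. Normalized to DMSO (basal) and 100 uM tamoxifen (100%); AC50 from Hill-equation concentration-response fits.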

[6] = Cellular Toxicity (caspase-3) MRC-5 (AID 659)
In short: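 Luminescent Caspase-Glo 3/7 read-out (1 h, room temperature) after a 16 h, 37 °C compound exposure of MRC-5 lung fibroblasts at 1500 cells/well. Concentration-response AC50 from Hill equation; 0% DMSO, 100% 10 uM staurosporine.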

[7] = Cellular Toxicity (caspase-3) SK-N-SH (AID 661);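 note: cells exposed to compound for 16 hours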
In short: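 Luminescent Caspase-Glo 3/7 read-out after 16 hr compound exposure of SK-N-SH neuroblastoma cells at 37 °C. Signal increase normalized to DMSO (basal) and 10 uM staurosporine (100%); AC50 from Hill equation fits of qHTS concentration-response data.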

[8] = Cellular Toxicity (caspase-3) Hek293 (AID 664); conditions: HEK293 caspase-3 activation, DMSO = 0%, 100 µM tamoxifen = 100%; at 92.2 µM (top of the series);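 note: cells exposed to compound for 16 h at 37 °C before readout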
In short: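 Luminescent Caspase-Glo 3/7 readout (aminoluciferin release) in HEK293 cells after 16 h compound treatment, 37 °C. Normalization: DMSO = basal, 100 uM tamoxifen = 100% stimulation. Concentration-response fitted with standard Hill equation for AC50.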

[9] = molecular target: Cytochrome P450 3A4 (Homo sapiens) (UniProt P08684); test: qHTS Assay for Inhibitors and Substrates of Cytochrome P450 3A4 (AID 884); note: nearly all actives have a fitted effect of over 50% in size; note: potency is the fitted concentration of half-maximal effect
Sequence of Cytochrome P450 3A4 (Homo sapiens) (P08684 whole entry, looked up): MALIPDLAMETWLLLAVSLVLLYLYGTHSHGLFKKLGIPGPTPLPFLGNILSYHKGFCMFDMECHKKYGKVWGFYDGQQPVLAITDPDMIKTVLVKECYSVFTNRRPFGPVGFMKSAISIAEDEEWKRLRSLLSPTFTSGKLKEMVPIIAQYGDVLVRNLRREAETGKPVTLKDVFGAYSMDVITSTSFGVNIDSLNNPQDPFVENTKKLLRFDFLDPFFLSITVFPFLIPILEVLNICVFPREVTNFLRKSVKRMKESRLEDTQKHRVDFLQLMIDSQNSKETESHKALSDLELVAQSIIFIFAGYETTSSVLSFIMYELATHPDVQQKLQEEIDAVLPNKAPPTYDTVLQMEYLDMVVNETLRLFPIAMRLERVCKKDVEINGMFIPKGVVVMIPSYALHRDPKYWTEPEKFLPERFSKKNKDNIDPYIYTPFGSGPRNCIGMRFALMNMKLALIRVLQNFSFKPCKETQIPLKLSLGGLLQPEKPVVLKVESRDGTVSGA
In short: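 Luminescent readout of luciferin produced by CYP3A4 (20 nM) dealkylation of Luciferin-PPXE, 25 uM (its KM). NADPH-driven reaction ran 60 min at RT after 10 min compound preincubation; data scaled to 57 uM ketoconazole as 100% inhibition.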

[10] = MultiTox-Fluor Cytotoxicity Assay - LYMP1-001 - Dead Cells (AID 946)
In short: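 AC50 from Hill fit of concentration-response; data normalized to DMSO (basal) and 15 uM tetraoctylammonium bromide (100%). LYMP1-001 lymphoblastoid cells, 2500/well, 16 hr compound at 37 C; dead-cell protease fluorescence, Ex/Em 485/520.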

[11] = Cell Viability - LYMP1-002 - Assay at 16 hr (AID 948)
In short: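 LYMP1-002 human lymphoblastoid cells, 2500/well, were treated with compounds for 16 hr at 37 C in complete medium. Viability was read as intracellular ATP by CellTiter-Glo luminescence, and AC50 was derived from a Hill fit to concentration-response data.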

[12] = molecular target: Voltage-gated inwardly rectifying potassium channel KCNH2 (Homo sapiens) (UniProt Q12809); test: qHTS Assay for Small Molecule Inhibitors of the Human hERG Channel Activity (AID 588834);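 note: lower thallium flux fluorescence means stronger hERG block; nearly all actives have a fitted effect of over 50% in size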; note: potency is the fitted concentration of half-maximal effect
Sequence of Voltage-gated inwardly rectifying potassium channel KCNH2 (Homo sapiens) (Q12809 whole entry, looked up): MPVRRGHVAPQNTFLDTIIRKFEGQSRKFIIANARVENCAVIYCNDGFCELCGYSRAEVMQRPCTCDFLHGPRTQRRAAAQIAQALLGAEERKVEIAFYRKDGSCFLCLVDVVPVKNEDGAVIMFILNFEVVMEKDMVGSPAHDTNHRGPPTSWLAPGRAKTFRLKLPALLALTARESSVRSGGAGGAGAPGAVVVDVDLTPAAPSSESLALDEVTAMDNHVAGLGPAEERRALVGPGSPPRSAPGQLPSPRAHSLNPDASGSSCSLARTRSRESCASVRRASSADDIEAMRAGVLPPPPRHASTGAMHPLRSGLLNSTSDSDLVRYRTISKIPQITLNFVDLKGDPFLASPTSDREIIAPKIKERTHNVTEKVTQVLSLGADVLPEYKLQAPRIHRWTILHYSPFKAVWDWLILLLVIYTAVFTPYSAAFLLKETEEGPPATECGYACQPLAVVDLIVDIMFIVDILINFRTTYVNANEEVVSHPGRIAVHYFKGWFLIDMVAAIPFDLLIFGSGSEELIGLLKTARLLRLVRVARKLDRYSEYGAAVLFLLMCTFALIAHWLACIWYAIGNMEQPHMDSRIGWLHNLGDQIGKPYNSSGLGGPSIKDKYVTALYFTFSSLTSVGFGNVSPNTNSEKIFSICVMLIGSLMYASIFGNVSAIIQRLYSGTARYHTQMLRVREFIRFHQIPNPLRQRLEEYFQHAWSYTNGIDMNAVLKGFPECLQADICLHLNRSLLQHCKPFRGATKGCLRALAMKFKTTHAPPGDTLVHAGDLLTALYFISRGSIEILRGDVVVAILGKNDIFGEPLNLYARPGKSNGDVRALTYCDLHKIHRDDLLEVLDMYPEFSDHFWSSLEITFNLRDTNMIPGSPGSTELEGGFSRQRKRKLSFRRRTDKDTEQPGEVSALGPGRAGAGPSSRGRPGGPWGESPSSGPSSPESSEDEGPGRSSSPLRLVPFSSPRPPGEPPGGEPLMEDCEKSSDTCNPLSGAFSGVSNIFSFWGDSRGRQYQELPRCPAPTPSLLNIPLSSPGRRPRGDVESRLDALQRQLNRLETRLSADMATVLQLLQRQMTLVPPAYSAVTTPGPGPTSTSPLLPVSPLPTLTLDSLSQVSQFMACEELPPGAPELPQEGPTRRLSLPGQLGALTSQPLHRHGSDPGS
In short: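 Thallium serves as surrogate for K+ influx through BacMam-delivered hERG in U2OS cells. Compounds are added for about 10 minutes after dye loading; stimulation buffer then starts flux, monitored kinetically on FDSS.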

[13] = molecular target: Peroxisome proliferator-activated receptor alpha (Homo sapiens) (UniProt Q07869); test: qHTS assay for small molecule agonists of the peroxisome proliferator-activated receptor alpha (PPARalpha) signaling pathway (AID 651778); conditions: PathHunter PPARalpha complementation, chemiluminescence, 6 h; active compounds read high
Sequence of Peroxisome proliferator-activated receptor alpha (Homo sapiens) (Q07869 whole entry, looked up): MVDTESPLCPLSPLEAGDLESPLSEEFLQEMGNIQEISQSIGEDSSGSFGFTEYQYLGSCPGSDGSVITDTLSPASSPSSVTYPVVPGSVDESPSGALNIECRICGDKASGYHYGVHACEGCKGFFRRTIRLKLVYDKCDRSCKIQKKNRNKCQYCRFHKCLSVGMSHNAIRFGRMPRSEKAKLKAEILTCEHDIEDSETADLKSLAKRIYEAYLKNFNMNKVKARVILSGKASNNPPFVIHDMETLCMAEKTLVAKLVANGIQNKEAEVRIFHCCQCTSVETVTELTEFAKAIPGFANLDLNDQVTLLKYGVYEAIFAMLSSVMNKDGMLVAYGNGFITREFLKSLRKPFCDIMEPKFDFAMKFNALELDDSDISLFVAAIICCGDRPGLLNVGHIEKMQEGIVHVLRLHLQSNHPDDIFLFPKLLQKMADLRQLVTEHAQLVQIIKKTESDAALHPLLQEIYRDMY
In short: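 Chemiluminescence from complemented enzyme reported PPARalpha activation in cells after 6 hr of compound treatment at 37 C. The detection reagent was incubated for 60 min at room temperature, and compounds were scored as agonists.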

Row | SMILES | Potency [1] | Potency [2] | Potency [3] | outcome [4] | outcome [5] | outcome [6] | Potency [7] | caspase-3 activation [8] | Potency [9] | outcome [10] | outcome [11] | Potency [12] | max response [13]
1 | Cc1ccc(N)cc1N | > 92 µM | inactive | inactive | inactive | inactive | inactive | inactive | 0.128% | inactive | inactive | inactive | inactive | 6.43% and -0.158%
2 | Cc1cc(-c2cc(C)c(N)c(C)c2)cc(C)c1N | > 92 µM |  | inactive | inactive | inactive | inactive | inactive | -0.121% | 25.1 µM (active) | inactive | inactive | inactive | -3.9%
3 | O=C(O)C(Cl)Br (stereo not given) | > 92 µM | inactive | inactive | inactive | inactive | inactive | inactive | 0.0973% | inactive | inactive | inactive | inactive | -0.46%
4 | CCCBr | > 92 µM | inactive | inactive | inactive | inactive | inactive | inactive | 2.6% | inactive | inactive | inactive | inactive | -0.188%
5 | BrC(Br)Br | > 92 µM |  | inactive | inactive | inactive | inactive | inactive | -0.311% | inactive | inactive | inactive | inactive | -7%
6 | CC(=O)CCC(C)=O | > 92 µM | inactive | inactive | inactive | inactive | inactive | inactive | 0.261% | inactive | inactive | inactive | inactive | -3.42%
7 | Nc1ccc2ccccc2c1 | > 92 µM | inactive | inactive | inactive | inactive | inactive | inactive | 2.15% |  | inactive | inactive | inactive | -2.41%
8 | CCOC(=O)CBr | > 92 µM | inactive | inactive | inactive | inactive | inactive | inactive | 1.06% | inactive | inactive | inactive | inactive | -2.92%
9 | C=CC(=O)OC | > 92 µM | inactive | inactive | inactive | inactive | inactive | inactive | 2% | inactive | inactive | inactive | inactive | -1.74%
10 | CC12CC1(C)C(=O)N(c1cc(Cl)cc(Cl)c1)C2=O (stereo not given) | > 92 µM | inactive | inactive | inactive | inactive | inactive | inactive | 1.47% | inactive | inactive | inactive | inactive | -1.35% and -2.97%
11 | Cc1ccc(OP(=O)(Oc2ccc(C)cc2)Oc2ccc(C)cc2)cc1 | > 92 µM |  | inactive | inactive | inactive | inactive | inactive | 2.34% | 7.94 µM (active) | inactive | inactive | 20 µM (active) | -4.04% and -0.382%
12 | O=C(Cl)OCc1ccccc1 | > 92 µM | inactive | inactive | inactive | inactive | inactive | inactive | 0.783% | inactive | inactive | inactive | inactive | 0.201%
13 | CCOP(=O)(OCC)OCC | > 92 µM | inactive | inactive | inactive | inactive | inactive | inactive | 0.845% | inactive | inactive | inactive | inactive | 0.636% and -0.566%
